# Source: PubChem (National Center for Advancing Translational Sciences (NCATS))
# The entries come from a sample that favours hits as a whole.
# Pf Dd2 growth: qHTS Primary assay for Inhibitors of Plasmodium falciparum Dd2 growth in vitro. AID 1347417, 2020. Potency, µM (top dose mostly 28.9 µM), hits mostly inhibitors. P. falciparum Dd2 growth, SYBR Green, 72 h. 4.3% of 120,000 active; active = well fitted inhibition curve with a large enough effect; also: nearly all actives have a fitted effect of over 65% in size
#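 Infected erythrocytes (Dd2, 0.3% parasitemia, 2.5% hematocrit final) are added to compound in RPMI-1640/Albumax II medium, grown 72 h at 37C in low oxygen, then lysed with saponin/Triton-X containing SYBR Green and read by fluorescence.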
# A number is an active result; n = inactive.
SMILES,Pf Dd2 growth
O=S(=O)(Nc1ccc(Br)cc1F)c1ccc2nc(-c3ccccc3)[nH]c2c1,n
O=C(N[C@H]1C[C@H]2C(=O)NC[C@@H](CCC(=O)N3CCN(c4ccccc4)CC3)N2C1)c1cccs1,n
COc1ccc(-c2cn3cc(C(=O)N4CCCC4)nc3c(=O)n2CC2CC2)c(F)c1,8.9µM
Cc1ccc(C)c(NC(=O)CN2C(=O)COc3ccc(Cl)cc32)c1,n
Cc1cccc(C(=O)NC2CCN(c3cc(-c4ccc(F)cc4)[nH]n3)C2)c1 (stereo not given),10µM
CCN(CC)C(=O)CC[C@@H]1CNC(=O)[C@@H]2C[C@H](NCc3cccc(Cl)c3)CN12,n
CCc1cc(=O)n(CC(=O)Nc2ccc(OC)cc2)c(-c2ccccc2)n1,n
O=C(Nc1nnc(Cc2ccccc2)s1)C1CC(=O)N(c2n[nH]c3ccccc23)C1 (stereo not given),n
CCOc1ccc(CN2C(=O)c3ccccc3Sc3ccc(C(=O)NC)cc32)cc1,n
CCn1nccc1C(=O)NCCn1ccn2nc(-c3ccc(C)c(C)c3)cc2c1=O,7.9µM
CCOc1ccc(Nc2ncnc3onc(-c4ccc(Cl)cc4)c23)cc1,n
Cc1sc2cc(C(=O)N3CCCCC3)[nH]c2c1CN1CCCCC1,n
CN(Cc1cc(C[C@@H]2C[C@H](NCc3ncc[nH]3)C2(C)C)no1)c1ccccc1,n
O=C(c1ccc(Cl)nc1)N1CCc2nc(-c3ccc(Cl)cc3)nc(-c3ccccc3)c2C1,n
COc1ccccc1N1CCN(C(=O)C[C@@H]2CCNC[C@@H]2Cc2cc(-c3ccc(F)cc3)on2)CC1,11µM
CC(C)NC(=O)c1ccc(-c2nnc3ccc(NC(=O)C4CCC4)cn23)cc1,4µM
CC(=O)N1CCc2c(sc3c2c(=O)n(-c2ccccc2)c(=O)n3CC(=O)Nc2cccc(C)c2)C1,n
CCC(=O)C1=C(c2cccc([N+](=O)[O-])c2)N(C(=O)CC)n2c(nnc2C2CCCCC2)S1,1.4µM
Cc1cccc(C(=O)Nc2cccc(C3OC(=O)N(Cc4ccccc4)C3C(=O)NCC(C)C)c2)c1 (stereo not given),n
COc1ccc(-c2noc(CC3CCN(C(=O)CCCc4ccccc4)CC3)n2)cc1,n
COc1ccc(CN2Cc3[nH]nc(-c4ccccc4)c3CC2=O)cc1,n
CCCc1ccc(C(=O)N2CCC3(CCCN(C)C3=O)C2)cc1 (stereo not given),n
COc1ccc(CN(C)Cc2ccc(-c3ccccc3)cc2)cc1,n
c1ccc(CCCNc2ncncc2-c2nc(-c3ccccc3)no2)cc1,n
COc1ccc(C)cc1NC(=O)N1CCC(OC2CCN(S(C)(=O)=O)CC2)CC1,n
SMILES,Pf Dd2 growth
COc1ccc(Cl)cc1NC(=O)c1oc2ccc(S(=O)(=O)N3CCCCC3)cc2c1C,n
Cc1cc(C(=O)NCC(=O)N2CCCCCCNC(=O)CC2c2ccccc2)n(C)n1 (stereo not given),n
COCCc1noc(-c2nnn3c2COC(c2ccc(OC)cc2)C3)n1 (stereo not given),n
Cn1cccc1CN1CCC2(CC1)C(=NC1CCCCC1)NC(=O)N2c1cccnc1,n
CCOC(=O)C1CCN(C(=O)CC(c2ccc(Cl)cc2)c2cn(C)c3ccccc23)CC1 (stereo not given),4µM
COc1ccccc1C(=O)N1CCCCCC1c1nc(C)no1 (stereo not given),n
CN(C)C(=O)c1cc(-c2ccc(S(C)(=O)=O)cc2)nc2c1cnn2C,n
Cc1nn2c(c1-c1ccccc1C(C)C)N(Cc1ccc(C(=O)O)cc1)CCC2,n
O=C(NCc1cccnc1)[C@@H]1C[C@@H](O)CN1C1CCN(C(=O)CCc2ccccc2)CC1,n
O=C(NC1CCN(c2cc(-c3ccc(F)cc3)[nH]n2)C1)c1ccc(F)cc1Cl (stereo not given),n
COCCNc1ncnc2c1c(-c1ccccc1)cn2-c1cccc(Cl)c1,n
Cc1ccc(C)c(Cn2nnc(C(=O)NCc3ccc(Cl)cc3Cl)c2N)c1,4.5µM
COc1cc(C2c3c(-c4ccccc4O)n[nH]c3C(=O)N2Cc2ccco2)ccc1OCC(C)C (stereo not given),2.2µM
COc1cc(NC(=O)Cn2c(-c3ccc(F)cc3)nc(C)c(CCO)c2=O)cc(OC)c1,11.2µM
COCCCNc1nc2c(S(=O)(=O)c3ccc(C)cc3)nnn2c2ccccc12,n
Cc1cnc(C(=O)N2CC(c3nc(CCOCC4CC4)no3)C2)cn1,n
CCOC(=O)c1ccccc1NC(=O)Cn1ccn2nc3c(c2c1=O)CCCCC3,n
O=C(CC1CCCC1)N1CCC2(CC1)CC(N(C(=O)c1ccccc1)C1CC1)CCO2 (stereo not given),n
N#Cc1ccc(CN2CCC3(C2)C(=O)Nc2ccccc23)cc1 (stereo not given),n
Cc1cc2nc3n(c(=O)c2n1CC(=O)Nc1cccc(C#N)c1)CCCCC3,n
Fc1ccc(CCC2CCCNC2)cc1F (stereo not given),7.1µM
Fc1ccc(CN2CC[C@H](c3nnc(-c4ccc(Cl)cc4)o3)C2)cc1,n
COc1ccc(C2Cn3cnc(C(=O)N4CCC(C(=O)Nc5cccc(F)c5)CC4)c3CO2)cc1 (stereo not given),n
CC(C)CNC(=O)c1ccnc(-c2nnc3ccc(N4CCN(C)CC4)nn23)c1,n
Cn1c(CN2CCC3(CCNCC3)C2)nc2ccccc21,n
SMILES,Pf Dd2 growth
O=C(Nc1ccccc1)N1Cc2[nH]cnc2C[C@H]1c1nc(-c2ccccc2)no1,n
CS(=O)(=O)N1CCC(C2CCN(C(=O)NCc3ccco3)C2)CC1 (stereo not given),n
CN1CCCC1c1nc(C2CN(C(=O)c3ccn[nH]3)C2)no1 (stereo not given),n
O=C(COc1ccccc1)NCC(=O)N1CCCCCCNC(=O)CC1c1ccccc1 (stereo not given),n
O=C1CCC2(CCCO2)CCN1Cc1ccc(OC(F)(F)F)cc1 (stereo not given),n
COCCNC(=O)c1ccc2c(c1)N(Cc1cc(C)ccc1C)C(=O)c1ccccc1S2(=O)=O,n
C=CCNC(=O)c1ccc2cncn2c1,n
COc1cc(CN2CCC[C@H]2c2nc(-c3ccc(-c4ccncc4)nc3)no2)cc(OC)c1OC,5µM
Cc1ccc(C)c(CN2C(=O)NC3(CCN(C(=O)c4ccc[nH]c4=O)CC3)C2=O)c1,n
COc1ccccc1-c1ncc2c(n1)OCCN(Cc1ccc(F)cc1F)C2=O,n
COc1cccc(-c2nn(C)c3sc(C(=O)NCc4cc(OC)ccc4OC)cc23)c1,n
Cc1cnc(C2CC2)n1CCNC(=O)C1CCN1C1CCCCC1 (stereo not given),n
O=C1NC2(CCCN(Cc3ccncc3)C2)Oc2ccccc21 (stereo not given),n
CN(C)c1cccc(C(=O)Nc2ccc(-c3nnc4n3CCCC4)cc2)c1,n
COC(=O)c1cccc(C(=O)N2CCC(Cc3nc(-c4cnccn4)no3)CC2)c1,n
COC(=O)c1ccc(NC(=O)c2c(NCc3ccc(OC)c(OC)c3)sc3c2CCCC3)cc1,11µM
COC(=O)c1ccccc1NC(=O)Cn1cccc1-c1nc(-c2ccccc2)no1,n
CC(C)c1ccc(NC(=O)CSC2=Nc3ccccc3C3=NC(CCC(=O)NC4CCCCC4)C(=O)N23)cc1 (stereo not given),n
C[S+](=O)([O-])N1CCCC2(C1)C(=NC1CCCC1)NC(=O)N2c1cc(F)cc(F)c1 (stereo not given),n
CNC(=O)c1ccc(Cn2ccn3nc4c(c3c2=O)CCCC4)cc1,n
